Nrf2 ARE act = activates Nrf2 signaling | AREc32 ARE-luciferase reporter (MCF7-derived line), luminescence, 24 h | Potency, µM (top dose mostly 46.1 µM), for the others: top-dose activation, hits mostly activators | 0.31% of 410,000 active; also: % of control where 0% means no effect; nearly all actives have a fitted effect of over 65% in size
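Luminescent ARE reporter assay in AREc32_Fluc cells: overnight plating at 37 deg C, 24 hr compound incubation, Steady-Glo added, 30 min RT before reading.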
TGFb SMAD3 inh = inhibitors of TGF-b signaling. HepG2 CAGA-GFP TGF-b/SMAD3 reporter, GFP fluorescence, 18 h; TGF-beta stimulated, 500 pg/mL final. Potency, µM (top dose mostly 46.1 µM), for the others: at the highest dose activity, negative = inhibition, hits mostly inhibitors. 1.2% of 410,000 active. AID 588855; also: % is scaled to controls: 0 for no effect and ±100 for the full control effect; nearly all actives have a fitted effect of over 65% in size
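Inhibition was scored as loss of TGF-beta-induced (500 pg/mL final, 18 hours, 37 degrees C) GFP in HEPG2 cells carrying a CAGA-GFP reporter, in DMEM with 1% FBS. Well GFP was summed per cell; Activity was normalised to unstimulated and stimulated DMSO wells, then concentration-response fitting.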
Nrf2 inh = inhibitors of Nrf2 signaling; A549 ARE-Fluc reporter, luciferase luminescence, 18-24 h; Potency, µM (doses to about 46 µM), inactives show top-dose activity change, negative = inhibition, usual class: inhibitors; 2.1% of 360,000 active; AID 504444; also: % is scaled to controls: 0 for no effect and ±100 for the full control effect; nearly all actives have a fitted effect of over 60% in size
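Two sequential reads on A549 ARE_Fluc cells exposed to compound for 18-24 h: a CellTiter-Fluor fluorescence read for viability, then a luciferase luminescence read for Nrf2/ARE activity.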
A549 viability = counter-screen for Nrf2 inhibitors: cytotoxicity in A549 cells. A549 ARE-Fluc cells, CellTiter-Fluor viability, 18-24 h. AID 504648. 0.16% of 390,000 active. Potency, µM (highest dose often 46 µM), for the others: at the top dose activity change, negative = cytotoxicity, actives largely listed as inhibitors; also: % is scaled to controls: 0 for no effect and ±100 for the full control effect
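A549 ARE-Fluc cells in 5% FBS OPTI-MEM, 5000 cells/well, rested 2 h then exposed to compounds in concentration-response for 18-24 h at 37 °C. Viability by CellTiter-Fluor fluorescence (Ex 405/Em 525) after 30 min; luciferase luminescence (BugLite, 15 min, RT) read afterwards.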
HepG2 viability = counter-screen for TGF-b inhibitors: cytotoxicity in HepG2 cells; HepG2 CAGA-GFP viability, ATP luminescence, 18 h; Potency, µM (titrated, usually from 46.1 µM), inactives show at the top dose activity change, negative = cytotoxicity, most hits filed as cytotoxic; 0.76% of 410,000 active
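HepG2 CAGA-GFP cells (1000/well, DMEM with 1% FBS) received compound, then TGF-beta at 500 pg/mL final, and were incubated 18 hours at 37 degrees C. Viability was read by CellTiter-Glo luminescence. Media-only wells were set as complete cell-killing and DMSO as no toxicity.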
Starred values were filed as active, the others as inactive; u = inconclusive; x = no result given; [ ] = remark or other dose. Compounds with a hit are over-represented: about 3.6% of the library has one in this group of screens. Calls follow the shape of the dose curve; as a rule, active = well fitted curve in the direction sought with a large enough effect; inconclusive = small, poorly fitted or top-dose-only effect, or another doubt; inactive = no such curve, though single readings can be large; an effect the other way counts as inactive or inconclusive. Potency is read from the fitted curve at half-maximal effect.

SMILES | Nrf2 ARE act | TGFb SMAD3 inh | Nrf2 inh | A549 viability | HepG2 viability
Fc1ccc(-c2nc3ccc(Br)cn3c2Cc2cccc(F)c2)cc1 | 5% | 13µM* | x | x | -33%
COc1ccc(C2CC(c3ccccc3)=NN2c2ccc(C(N)=O)cc2)cc1 (stereo unspecified) | 7% | 16µM* | -26% | 4% | -58%
COc1ccc(CNC(=O)CN2C(=O)CCn3nc(-c4cn(C)c5ccccc45)cc32)cc1 | 1% | -7% | x | 0% | -6%
CC(C)N(C(=O)CSc1cn(CC(=O)N2CCCCCC2)c2ccccc12)C(C)C | 1% | 13µM* | -9% | -5% | -24%
O=C(NCc1ccco1)c1ccc2c(c1)N(Cc1ccc(Cl)cc1)C(=O)c1ccccc1S2=O (stereo unspecified) | 5% | u | -28% | -11% | 1%
COc1cccc(-c2ccc3ncnc(NCc4cc(C)cs4)c3c2)c1 | -3% | -21% | -23% | 0% | -36%
O=C(c1cccs1)N(Cc1cccnc1)c1nc2c(F)cc(F)cc2s1 | 0% | 0% | x | -19% | -21%
CC(CCc1ccccc1)NC(=O)COC(=O)c1ccc(S(C)(=O)=O)c([N+](=O)[O-])c1 (stereo unspecified) | -3% | u | u | u | -96%
COc1ccc2c(c1)CCc1c(C(=O)Nc3c(C)nn(Cc4ccccc4)c3C)noc1-2 | -1% | u | 21µM* | -6% | -5%
O=C(/C=C/c1ccccc1Cl)c1cccnc1 | 11% | u | -13% | -2% | 11µM*
CS(=O)(=O)N(CC(=O)NCCSc1ccccc1)c1cc(C(F)(F)F)ccc1Cl | -1% | 0% | 3% | 1% | -7%
C/C(=N\NC(=O)c1c(Cl)cnn1C)c1ccc(NC(=O)c2ccncc2)cc1 | 0% | 4% | -22% | 1% | 10µM*
O=[N+]([O-])c1ccc(O)c(/C=N/Nc2ccc(Cl)nn2)c1 | -1% | u | 3.7µM* | u | -44%
Cc1ccc(C(=O)Nc2ccc(S(=O)(=O)N3CCc4ccccc4C3)cc2)o1 | -1% | -2% | x | -1% | -18%
COc1ccc(C(=O)C[n+]2cccc(C)c2)cc1 | 0%[9.22 µM] | -10% | 2% | 12% | 7%
Cc1cc(NC(=O)c2ccccc2)sc1C | u | 1% | u | -10% | 8.9µM*
COc1ccc(-c2nc3cc(NC(=O)CSc4ccc(C)cc4)ccc3o2)cc1 | -1% | u | 2% | -20% | -43%
CCC1CCCCN1S(=O)(=O)c1ccc(C(=O)Nc2nnc(-c3ccccc3Cl)o2)cc1 (stereo unspecified) | 0% | -6% | 5.2µM* | u | 2%
CCN(CC)c1ccc(NC(=O)C2COc3ccc(OC)cc3C2)c(C)c1 (stereo unspecified) | 1% | 8.9µM* | x | -23% | -34%
Cc1cc(C(=O)NP(=O)(N2CCOCC2)N2CCOCC2)c(C)n1-c1ccc(N(C)C)cc1 | 1% | 3% | -8% | 3% | -3%
Cc1ccccc1OCC(O)Cn1c2ccccc2c2ccccc21 (stereo unspecified) | 3% | u | u | -29% | -105%
Cc1cc(C(=O)CSc2nc3ccc(Cl)cc3[nH]2)c(C)n1CC1CCCO1 (stereo unspecified) | 4% | u | 13µM* | -27% | -22%
O=C1C=C(c2ccc(Cl)c(C(F)(F)F)c2)C[C@@H](c2ccc(F)cc2)C1 | 2% | u | -1% | -4% | -32%
O=C(Nc1ccccc1C(F)(F)F)C1CCN(C(=O)c2cccs2)CC1 | -1% | 4% | 18% | 3% | -2%
COc1ccc(-c2cccc(NS(=O)(=O)c3cc(C)c(Cl)cc3C)c2)nn1 | 0% | u | x | 2% | 11µM*
SMILES | Nrf2 ARE act | TGFb SMAD3 inh | Nrf2 inh | A549 viability | HepG2 viability
COc1ccc(C(=O)OCC(=O)Nc2ccc3c(c2)OCO3)cc1S(=O)(=O)N1CCOCC1 | 0% | -9% | 0% | 0% | 12%
COCCn1c(C)cc(C(=O)COC(=O)c2[nH]c(C)c(C(C)=O)c2C)c1C | 2% | -22% | 23µM* | -14% | -25%
CC1(C)Cc2c(c(N3CCOCC3)nc3snc(N)c23)CO1 | 13% | 10µM* | -22% | 4% | -47%
CCOC(=O)N1CCN(C(=O)/C(=C/c2ccc(OC)cc2)NC(=O)c2ccccc2)CC1 | -1% | 0% | -4% | -4% | 3%
Cc1ccccc1OCC(O)CN1CCN(CCN2C(=O)c3cccc4cccc(c34)C2=O)CC1 (stereo unspecified) | 9% | 2% | 3% | -13% | -38%
C=CCN1C(c2ccc(Br)cc2)=CS/C1=C(\C#N)c1nnc(N2CCOCC2)n1-c1ccccc1 | 3% | -10% | 26µM* | u | -18%
C[C@H](NC(=O)c1[nH]cnc1C(=O)Nc1ccccc1)c1ccccc1 | -2% | u | -14% | -9% | -26%
CCOC(=O)c1c(NC(=O)C2C3C=CC(C3)C2C(=O)O)sc2c1CC(C)(C)OC2 (stereo unspecified) | 0% | 3% | -11% | -12% | -2%
COC(=O)N/N=C/c1ccc([N+](=O)[O-])o1 | 2% | -25% | 1% | 2% | -22%
CCC(=O)NC(c1ccc(F)cc1)c1cc(Cl)c2cccnc2c1O (stereo unspecified) | x | x | u | -11% | x
Cn1cc([N+](=O)[O-])c(C(=O)Nc2cc(Oc3ccccc3)cc([N+](=O)[O-])c2)n1 | u | u | 9% | -3% | -111%
CN(C)c1ccc(C=c2c3ccccc3n3c2cc(-c2ccccc2)[n+]3C)cc1 | 0% | u | 5.8µM* | 16µM* | 7.9µM*
COc1nsnc1N1CCOCC1 | -1% | 24% | 1% | -4% | 10%
CS(=O)(=O)c1nc(S(=O)(=O)c2ccc(Cl)cc2)c(N2CCC3(CC2)OCCO3)s1 | 10µM* | -7% | u | -4% | -1%
Cc1ccc(C(=O)NCc2ccco2)cc1Br | u | -5% | x | 12% | 12%
CCN(CC)c1ccc(/C=N/NC(=O)c2cccc(S(=O)(=O)Nc3ccccc3OC)c2)c(O)c1 | -1% | u | 23µM* | -19% | -33%
O=C(CS(=O)c1ccccc1[N+](=O)[O-])Oc1ccc(Br)cc1 (stereo unspecified) | 4%[9.22 µM] | -13% | -20% | 2% | -15%
C=Cc1ccc(CSc2nnc(C)n3c2cc2occc23)cc1 | 6% | u | 18µM* | 12% | -36%
COc1cc(C=c2c3ccccc3n3c2cc(-c2ccccc2)[n+]3C)cc(OC)c1OC | 15% | u | 16µM* | u | -34%
Oc1ccc(N2CCN(C(c3ccncc3)c3nnnn3C3CCCC3)CC2)cc1 (stereo unspecified) | -1% | -14% | u | -1% | 5%
O=C(COc1ccc(-c2ccccc2)cc1)N/N=C/c1ccccc1Br | 0% | u | -20% | -3% | -6%

Assay outcomes from PubChem.
